{"source": "PubChem BioAssay AID1159580", "about": "(chemical genetic matrix, 2015)", "test": "chemical genetic growth profiling, strain panel (AID 1159580);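 further: tested at 20 µM; growth read once vehicle control cultures reached saturation at 30 °C; 1 = growth at the plate median or of vehicle wells; lower values mean less growth of the strain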", "conditions": "S. cerevisiae deletion strains, growth OD", "note": "Hit rate of the full screen: of about 5,500 compounds, about 2,000 (36%) were called active. Inconclusive results (about 18%) are left out. Some of the results follow. Values without a mark were called inactive. No stated cut-off is given here; in the data, active means normalized growth mostly below about 0.91 (no sharp cut-off); inconclusive means no clear call, values can overlap the other calls; inactive means mostly above about 0.92.", "data": [{"smiles": "O=c1[nH]c(=O)c2nc3ccccc3nc2[nH]1", "values": [{"measurement": "normalized growth", "setting": "locus YAL040C, strain CLN3, active compounds read low", "result": 0.979}, {"measurement": "normalized growth", "setting": "locus YER002W, strain NOP16, active compounds read low", "result": 1}, {"measurement": "normalized growth", "setting": "locus YGR078C, strain PAC10, active compounds read low", "result": 1.01}, {"measurement": "normalized growth", "setting": "locus YMR307W, strain GAS1, active compounds read low", "result": 0.994}, {"measurement": "normalized growth", "setting": "locus YNL153C, strain GIM3, active compounds read low", "result": 1.01}, {"measurement": "normalized growth", "setting": "locus YNL175C, strain NOP13, active compounds read low", "result": 0.98}, {"measurement": "normalized growth", "setting": "locus YNL197C, strain WHI3, active compounds read low", "result": 0.971}, {"measurement": "normalized growth", "setting": "locus YNL224C, strain SQS1, active compounds read low", "result": 0.999}, {"measurement": "normalized growth", "setting": "locus YOR083W, strain WHI5 (second series), active compounds read low", "result": 0.997}, {"measurement": "normalized growth", "setting": "locus YPL241C, strain CIN2, active compounds read low", "result": 1}]}, {"smiles": "O=[N+]([O-])c1ccc(-c2noc(-c3ccno3)n2)o1", "values": [{"measurement": "normalized growth", "setting": "locus YAR019C, strain CDC15, active compounds read low", "result": "0.0919 (active)"}, {"measurement": "normalized growth", "setting": "locus YBL105C, strain PKC1, active compounds read low", "result": "0.118 (active)"}, {"measurement": "normalized growth", "setting": "locus YBR135W, strain CKS1, active compounds read low", "result": "0.133 (active)"}, {"measurement": "normalized growth", "setting": "locus YBR136W, strain MEC1, active compounds read low", "result": "0.119 (active)"}, {"measurement": "normalized growth", "setting": "locus YBR160W, strain CDC28, active compounds read low", "result": "0.121 (active)"}, {"measurement": "normalized growth", "setting": "locus YDL017W, strain CDC7, active compounds read low", "result": "0.122 (active)"}, {"measurement": "normalized growth", "setting": "locus YDL028C, strain MPS1, active compounds read low", "result": "0.128 (active)"}, {"measurement": "normalized growth", "setting": "locus YDL101C, strain DUN1, active compounds read low", "result": "0.143 (active)"}, {"measurement": "normalized growth", "setting": "locus YDL108W, strain KIN28, active compounds read low", "result": "0.123 (active)"}, {"measurement": "normalized growth", "setting": "locus YDL132W, strain cdc53, active compounds read low", "result": "0.106 (active)"}, {"measurement": "normalized growth", "setting": "locus YDL214C, strain PRR2, active compounds read low", "result": "0.103 (active)"}, {"measurement": "normalized growth", "setting": "locus YDR052C, strain DBF4, active compounds read low", "result": "0.129 (active)"}, {"measurement": "normalized growth", "setting": "locus YDR054C, strain cdc34, active compounds read low", "result": "0.108 (active)"}, {"measurement": "normalized growth", "setting": "locus YDR226W, strain ADK1, active compounds read low", "result": "0.113 (active)"}, {"measurement": "normalized growth", "setting": "locus YDR477W, strain SNF1, active compounds read low", "result": "0.102 (active)"}, {"measurement": "normalized growth", "setting": "locus YER123W, strain YCK3, active compounds read low", "result": "0.113 (active)"}, {"measurement": "normalized growth", "setting": "locus YER133W, strain GLC7, active compounds read low", "result": "0.102 (active)"}, {"measurement": "normalized growth", "setting": "locus YFL009W, strain cdc4, active compounds read low", "result": "0.109 (active)"}, {"measurement": "normalized growth", "setting": "locus YFL029C, strain CAK1, active compounds read low", "result": "0.0982 (active)"}, {"measurement": "normalized growth", "setting": "locus YFR003C, strain YPI1, active compounds read low", "result": "0.126 (active)"}, {"measurement": "normalized growth", "setting": "locus YFR019W, strain FAB1, active compounds read low", "result": "0.104 (active)"}, {"measurement": "normalized growth", "setting": "locus YFR028C, strain CDC14, active compounds read low", "result": "0.0999 (active)"}, {"measurement": "normalized growth", "setting": "locus YGR040W, strain KSS1, active compounds read low", "result": "0.107 (active)"}, {"measurement": "normalized growth", "setting": "locus YGR052W, strain FMP48, active compounds read low", "result": "0.123 (active)"}, {"measurement": "normalized growth", "setting": "locus YGR092W, strain DBF2, active compounds read low", "result": "0.106 (active)"}, {"measurement": "normalized growth", "setting": "locus YHR030C, strain SLT2, active compounds read low", "result": "0.135 (active)"}, {"measurement": "normalized growth", "setting": "locus YHR079C, strain IRE1, active compounds read low", "result": "0.171 (active)"}, {"measurement": "normalized growth", "setting": "locus YHR082C, strain KSP1, active compounds read low", "result": "0.143 (active)"}, {"measurement": "normalized growth", "setting": "locus YHR205W, strain SCH9, active compounds read low", "result": "-0.000394 (active)"}, {"measurement": "normalized growth", "setting": "locus YIL147C, strain SLN1, active compounds read low", "result": "0.129 (active)"}, {"measurement": "normalized growth", "setting": "locus YJL095W, strain BCK1, active compounds read low", "result": "0.141 (active)"}, {"measurement": "normalized growth", "setting": "locus YJL128C, strain PBS2, active compounds read low", "result": "0.117 (active)"}, {"measurement": "normalized growth", "setting": "locus YJL157C, strain FAR1, active compounds read low", "result": "0.107 (active)"}, {"measurement": "normalized growth", "setting": "locus YJR016C, strain ILV3, active compounds read low", "result": "0.0915 (active)"}, {"measurement": "normalized growth", "setting": "locus YJR066W, strain TOR1 (second series), active compounds read low", "result": "0.0932 (active)"}, {"measurement": "normalized growth", "setting": "locus YJR066W, strain TOR1, active compounds read low", "result": "0.125 (active)"}, {"measurement": "normalized growth", "setting": "locus YKL048C, strain ELM1, active compounds read low", "result": "0.115 (active)"}, {"measurement": "normalized growth", "setting": "locus YKL067W, strain YNK1, active compounds read low", "result": "0.0963 (active)"}, {"measurement": "normalized growth", "setting": "locus YKL101W, strain HSL1, active compounds read low", "result": "0.106 (active)"}, {"measurement": "normalized growth", "setting": "locus YKL193C, strain SDS22, active compounds read low", "result": "0.0909 (active)"}, {"measurement": "normalized growth", "setting": "locus YKL203C, strain TOR2, active compounds read low", "result": "0.104 (active)"}, {"measurement": "normalized growth", "setting": "locus YLR113W, strain HOG1, active compounds read low", "result": "0.2 (active)"}, {"measurement": "normalized growth", "setting": "locus YLR133W, strain CKI1, active compounds read low", "result": "0.0997 (active)"}, {"measurement": "normalized growth", "setting": "locus YLR403W, strain SFP1, active compounds read low", "result": "0.00715 (active)"}, {"measurement": "normalized growth", "setting": "locus YML070W, strain DAK1, active compounds read low", "result": "0.1 (active)"}, {"measurement": "normalized growth", "setting": "locus YMR001C, strain CDC5, active compounds read low", "result": "0.093 (active)"}, {"measurement": "normalized growth", "setting": "locus YMR205C, strain PFK2 (second series), active compounds read low", "result": "0.0958 (active)"}, {"measurement": "normalized growth", "setting": "locus YMR277W, strain FCP1, active compounds read low", "result": "0.0929 (active)"}, {"measurement": "normalized growth", "setting": "locus YNL006W, strain LST8, active compounds read low", "result": "0.104 (active)"}, {"measurement": "normalized growth", "setting": "locus YNL020C, strain ARK1, active compounds read low", "result": "0.101 (active)"}, {"measurement": "normalized growth", "setting": "locus YNL161W, strain CBK1, active compounds read low", "result": "0.103 (active)"}, {"measurement": "normalized growth", "setting": "locus YNL183C, strain NPR1, active compounds read low", "result": "0.138 (active)"}, {"measurement": "normalized growth", "setting": "locus YNL207W, strain RIO2, active compounds read low", "result": "0.0962 (active)"}, {"measurement": "normalized growth", "setting": "locus YNL222W, strain SSU72, active compounds read low", "result": "0.1 (active)"}, {"measurement": "normalized growth", "setting": "locus YNL307C, strain MCK1 (second series), active compounds read low", "result": "0.11 (active)"}, {"measurement": "normalized growth", "setting": "locus YOL078W, strain AVO1, active compounds read low", "result": "0.0939 (active)"}, {"measurement": "normalized growth", "setting": "locus YOL136C, strain PFK27, active compounds read low", "result": "0.124 (active)"}, {"measurement": "normalized growth", "setting": "locus YOR061W, strain CKA2, active compounds read low", "result": "0.0948 (active)"}, {"measurement": "normalized growth", "setting": "locus YOR119C, strain RIO1, active compounds read low", "result": "0.112 (active)"}, {"measurement": "normalized growth", "setting": "locus YOR231W, strain MKK1, active compounds read low", "result": "0.14 (active)"}, {"measurement": "normalized growth", "setting": "locus YOR329C, strain SCD5, active compounds read low", "result": "0.104 (active)"}, {"measurement": "normalized growth", "setting": "locus YPL031C, strain PHO85, active compounds read low", "result": "0.112 (active)"}, {"measurement": "normalized growth", "setting": "locus YPL153C, strain RAD53, active compounds read low", "result": "0.0949 (active)"}, {"measurement": "normalized growth", "setting": "locus YPL204W, strain HRR25, active compounds read low", "result": "0.106 (active)"}, {"measurement": "normalized growth", "setting": "locus YPL209C, strain IPL1, active compounds read low", "result": "0.105 (active)"}, {"measurement": "normalized growth", "setting": "locus YPL256C, strain CLN2, active compounds read low", "result": "0.178 (active)"}, {"measurement": "normalized growth", "setting": "locus YPR025C, strain CCL1, active compounds read low", "result": "0.111 (active)"}, {"measurement": "normalized growth", "setting": "locus YPR106W, strain ISR1, active compounds read low", "result": "0.132 (active)"}, {"measurement": "normalized growth", "setting": "locus YPR111W, strain DBF20, active compounds read low", "result": "0.149 (active)"}, {"measurement": "normalized growth", "setting": "strain NNK1, active compounds read low", "result": "0.104 (active)"}, {"measurement": "normalized growth", "setting": "strain TSCII, active compounds read low", "result": "0.0899 (active)"}]}]}
